Sampled rows, rich in hits. Any-hit rate of the full collection: about 0.72%.
PKA-R2B act = activators of human PKA-R2B complex. PKA-R2B holoenzyme dissociation, Cy5-IP20 fluorescence polarization; R2B truncated from residue 108, S112A mutant; 0% DMSO only, 100% 113 µM cGMP. P22694+P31323. hit rate 0.079% among 340,000. activation, % at 11.4 µM;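 active = activation above a cutoff set at the mean over all compounds plus 3 SD, cut at about 18% in these data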;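 note: higher means more holoenzyme dissociation and a rise in polarization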
Target sequence (P31323 whole entry, looked up, other chains not shown, the tested form may be a part): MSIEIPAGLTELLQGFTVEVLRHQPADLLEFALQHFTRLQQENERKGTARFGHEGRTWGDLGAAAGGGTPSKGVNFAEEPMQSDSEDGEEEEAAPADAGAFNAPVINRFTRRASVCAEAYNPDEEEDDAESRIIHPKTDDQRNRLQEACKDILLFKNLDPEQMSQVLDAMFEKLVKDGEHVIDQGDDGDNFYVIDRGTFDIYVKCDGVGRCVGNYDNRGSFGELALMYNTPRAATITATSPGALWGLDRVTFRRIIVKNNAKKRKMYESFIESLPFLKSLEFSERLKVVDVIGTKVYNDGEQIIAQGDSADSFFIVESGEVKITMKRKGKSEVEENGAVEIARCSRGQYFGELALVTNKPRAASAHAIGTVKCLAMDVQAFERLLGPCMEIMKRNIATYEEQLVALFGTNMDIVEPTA
Neddylation inh = cullin neddylation inhibition. P61081+Q13564. TR-FRET cullin neddylation, biochemical. calls only at 25 µM. hit rate 0.58% among 360,000; in the data active = inhibition above about 36%
PKA-R1A activ = activators of PKA-R1A complex; P00514+P68181; activation, % at 11.4 µM; PKA-R1A dissociation, Cy5-IP20 fluorescence polarization; scaled: DMSO 0%, 113 µM cGMP 100%; hit rate 0.083% among 340,000;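 active = percent activation above the mean of all tested compounds plus 3 SD, cut at about 19% in these data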;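 note: higher means more PKAc released from R1A so a rise in polarization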
PolyA inhibitor = blocks polyadenylation in yeast reporter cells | AID 1875 | activity score, % at 12 µM | hit rate 0.02% among 300,000 | S. cerevisiae SKY197-pL101 polyadenylation reporter, beta-gal luminescence; efflux-impaired pdr1/pdr3 knockout yeast; score 100 = 6 SD above DMSO;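 active = lowest replicate activity score at least 50, where 100 means six control SD above control mean; inconclusive = lowest score under 50 but half or more replicates reach 50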;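 note: yeast exposed to compound for 9 h at 30 °C; higher score means more reporter readthrough which indicates perturbed polyadenylation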
Neddyl conf = confirmation of human cullin neddylation inhibitors; shares compounds with Neddylation inh; TR-FRET cullin neddylation biochemical assay; calls only at 25 µM; hit rate 13% among 1,800; AID 652217; in the data active = inhibition above about 40%;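 note: neddylation substrate is the cullin 1 ring ligase complex with SKP2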
Calls only; - = inactive; ? = inconclusive; . = not tested or not shown; + = active, no number; ! = not active in a repeat.

SMILES | PKA-R2B act | Neddylation inh | PKA-R1A activ | PolyA inhibitor | Neddyl conf
Cc1nnc(N2CCC(C(=O)NC3CCC(C)CC3)CC2)c2nn(-c3ccc(Cl)cc3)c(C)c12 (stereo not given) | - | + | - | - | -
CCN1CCN(S(=O)(=O)c2ccc3c4c(cccc24)C(=O)N3CC)CC1 | - | + | - | . | .
CCN(CC)c1ccc(NC(=O)Nc2cccc3ccccc23)cc1 | - | + | - | - | -
CCOc1ccc(S(=O)(=O)N2CCN(C(=O)c3cc4ccccc4o3)CC2)cc1 | - | - | - | . | .
CCOC(=O)N1CCN(C(=O)c2ccc3oc(CCc4ccccc4)nc3c2)CC1 | - | - | - | . | .
CN(C)CCN(C(=O)/C=C/c1cccs1)c1nc2ccc(Br)cc2s1 | - | + | - | - | -
CC1=C(C(=O)N2CCCCCC2)CC(CC(=O)NCc2cccc3ccccc23)C(=O)N1CCC1=CCCCC1 (stereo not given) | . | - | . | . | .
O=C(N/N=C/c1ccc2c(c1)OCO2)c1cc(-c2ccc(F)cc2)nc2ccccc12 | - | . | - | - | .
CCOc1ccccc1CNc1ccc(N2CCOCC2)c(C(=O)O)c1 | - | + | - | - | -
CCOc1ccc(CCNC(=O)COC(=O)c2cccc(N(C)C)c2)cc1OCC | - | + | - | - | -
COc1ccc(C(c2nnnn2-c2c(C)cccc2C)N2CCN(C/C=C/c3ccccc3)CC2)cc1 (stereo not given) | . | - | . | . | .
COC(=O)c1ccccc1NC(=O)CN1CCN(c2ccccn2)CC1 | - | - | - | - | .
COc1ccc(CCNC(=O)c2ccc(CS(=O)Cc3ccc(Cl)cc3)o2)cc1OC (stereo not given) | - | - | - | - | .
CCCN1CCN(C(=O)Cn2ncc3c([nH]c4ccc(C)cc43)c2=O)CC1 | - | + | - | - | -
COc1cccc([C@@H]2CC=C(C(=O)O)[C@H](c3ccc(F)cc3)N2S(=O)(=O)c2ccc(C)cc2)c1 | - | + | - | . | -
CCN(C(=O)CSc1nnc(-c2ccccc2OC)n1N)c1c(N)n(Cc2ccccc2)c(=O)[nH]c1=O | - | - | - | . | .
N#Cc1ccc(CSc2ccc(S(=O)(=O)N3CCCC3)cn2)cc1 | - | - | - | . | .
Oc1ccc(C2CNCCc3c2cc(O)c(O)c3Cl)cc1 (stereo not given) | - | +! | - | - | .
CC(C)NCC(O)COCCOc1ccc(Cl)cc1 (stereo not given) | - | + | - | - | -
COc1ccccc1/C=N/NC(=O)c1ccccc1NS(=O)(=O)c1ccc(C)cc1 | - | + | - | - | .
CN(C(=O)COC(=O)/C=C/c1cccs1)c1c(N)n(Cc2ccccc2)c(=O)[nH]c1=O | - | - | - | - | .
O=C(N/N=C/c1ccc(N2CCOCC2)cc1)c1ccc(O)cc1 | - | - | - | - | .
CC(C(=O)Nc1ccccc1)c1ccc(-c2ccccc2)c(F)c1 (stereo not given) | - | - | - | - | .
CCSc1nnc(-c2ccc(S(=O)(=O)N3CCCC3)cc2)n1C | - | + | - | - | -
Cc1ccc(-c2cc(C(=O)NCc3ccccn3)c3ccccc3n2)cc1 | - | + | - | - | -
SMILES | PKA-R2B act | Neddylation inh | PKA-R1A activ | PolyA inhibitor | Neddyl conf
C[C@H](O)[C@@H]1C(=O)N2CCc3c([nH]c4ccccc34)[C@@H]2C[C@@H]1N(C)Cc1ccc(Cl)cc1 | - | + | - | . | -
CC(=O)c1cccc(OCC(=O)N(C)CC(=O)NCc2ccco2)c1 | - | - | - | . | .
CN(C)c1cccc(C(=O)OCC(=O)Nc2ccccc2Cl)c1 | - | . | - | - | .
O=C(COC(=O)C12CC3CC(CC(O)(C3)C1)C2)Nc1cccc(Br)c1 | - | - | - | . | .
CC(=O)c1ccc(-c2ccc(C(=O)NC3CC(C)(C)NC(C)(C)C3)o2)cc1 | - | + | - | - | .
CCN(CC(=O)NCc1cccs1)C(=O)/C=C/c1ccc(OC)c(OC)c1 | - | - | - | - | .
O=C(c1cc2nc(-c3ccco3)cc(C(F)(F)F)n2n1)N1CCCCCC1 | - | + | - | - | .
O=C(Cn1nc(-c2ccco2)ccc1=O)Nc1cc(Cl)ccc1Cl | - | + | - | - | -
COc1ccc(S(=O)(=O)N2CCOCC2)cc1NC(=O)c1ccncc1 | - | - | - | . | .
CCOC(=O)c1cc(-c2ccccc2)nc2ccc(C)cc12 | - | + | - | - | .
Cc1ccc(CNC(=O)CCS(=O)(=O)Cc2ccc(C)cc2)cc1 | - | - | - | - | .
CC1(NC(=O)Cc2csc(-c3cccc(Cl)c3)n2)CCS(=O)(=O)C1 (stereo not given) | - | - | - | . | .
Cn1nnnc1NN=Cc1ccccc1 | - | - | - | . | .
COc1cccc(/C=N/n2nnnc2N)c1OCc1ccccc1Cl | - | + | - | - | .
COC(=O)[C@]12CCCCC=C1N(Cc1ccc3c(c1)OCO3)C(=O)[C@H](CC(=O)N1CCCCC1)C2 | . | - | . | . | .
COc1ccc(S(=O)(=O)N2CCN(C(c3ccccc3)c3ccccc3)CC2)cc1NC(C)=O | - | - | - | - | .
Cc1oc(-c2cccs2)nc1CSCC(=O)NC1CC1 | - | + | - | - | -
COCCCn1c(=O)c2sccc2n2c(CCCC(=O)NCc3cccc(OC)c3)nnc12 | - | - | - | - | .
c1ccc(-c2cc(N3CCOCC3)nc3ccccc23)cc1 | - | + | - | - | -
Cc1cccc2nnc(-c3ccccc3)n12 | - | - | - | . | .
COC(=O)c1ccc(CNC(=O)c2ccc(S(=O)(=O)N(C)c3ccccc3OC)cc2)cc1 | - | - | - | . | .
CC(C)(C)NC(=O)CN(CC1CCCO1)C(=O)CNS(=O)(=O)c1ccc(F)cc1 (stereo not given) | - | - | - | - | .
CC(C)CN1C(=O)c2ccc(NC(=O)c3ccco3)cc2C1=O | - | - | - | - | .
Clc1ccc(/C=C/c2nc(Cl)c(-c3ccc(Cl)cc3)c(Cl)n2)cc1 | - | + | - | - | -
CCCN(CC(=O)Nc1ccccc1C)C(=O)Cc1cccs1 | - | - | - | . | .
SMILES | PKA-R2B act | Neddylation inh | PKA-R1A activ | PolyA inhibitor | Neddyl conf
O=C(NCCCc1ccccc1)c1ccccc1O | - | + | - | - | -
Nc1ccc(C(=O)N/N=C/c2cn(Cc3ccccc3)c3ccccc23)cc1 | - | + | - | - | -
C=CCNc1ncnc2c1cnn2-c1cccc(C)c1 | - | . | - | - | .
N=c1c(S(=O)(=O)c2ccccc2)cc2c(=O)n3ccccc3nc2n1CCCN1CCOCC1 | - | + | - | - | -
Cc1c(OCc2nn[nH]n2)ccc2c3c(c(=O)oc12)CCC(C)C3 (stereo not given) | - | + | - | - | -
Cc1nc2cc(-c3ccsc3-n3c(C)ccc3C)[nH]n2c(=O)c1Cl | - | - | - | - | .
CCC(=O)c1cccc2c1N=CC1=C(CC(C)(C)CC1=O)N2 | - | + | - | - | .
CC(C)CC[n+]1ccn(-c2nc3ccccc3nc2[N-]S(=O)(=O)c2ccccc2)c1 | - | + | - | - | -
Cc1ccn2c(=O)c(C(=O)NCCCN3CCCCC3C)c(O)nc2c1 (stereo not given) | - | + | - | - | -

Screening results as filed in PubChem.
